One sequence from PMC7862700, “An all-to-all approach to the identification of sequence-specific readers for epigenetic DNA modifications on cytosine” can be followed below.

What all share (test): DAPPL (digital affinity profiling via proximity ligation, sequencing); 10 mM Tris-HCl pH 7.5, 50 mM NaCl, 1 mM DTT, 4% glycerol, room temperature, 30 min; GST-TFs on glutathione beads, 16-mer random dsDNA library, 0.1% formaldehyde crosslink after washing; high values mean tight binding
The target of test [1] is T1, FEV (Homo sapiens, UniProt Q99581 1-238).
T1 sequence: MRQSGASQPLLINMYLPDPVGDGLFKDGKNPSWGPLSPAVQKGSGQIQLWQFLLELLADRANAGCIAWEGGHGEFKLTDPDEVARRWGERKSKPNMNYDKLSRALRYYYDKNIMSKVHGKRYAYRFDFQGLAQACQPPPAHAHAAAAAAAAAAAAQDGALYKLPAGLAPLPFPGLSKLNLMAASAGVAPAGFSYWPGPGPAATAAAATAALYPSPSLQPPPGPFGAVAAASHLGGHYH
Conditions: protein: recombinant; tags: N-terminal GST; dsDNA, one strand shown. The method, boiled down: (§1)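 Human transcription factors were made in yeast as GST fusions, captured on glutathione beads and barcoded with DNA. With a tag-only sample included, the pool was incubated with 200 nmole of a random double-stranded 16-mer DNA library in Tris/NaCl/DTT/glycerol buffer at room temperature for 30 min, then crosslinked with 0.1% formaldehyde after washing, ligated by proximity, amplified and sequenced. For binding signal, each hexamer's read frequency for a factor is divided by its frequency for the tag-only sample.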

The target in test [2] is ETV5 (Homo sapiens, UniProt P41161 1-510). Conditions: protein: recombinant; tags: N-terminal GST; dsDNA, one strand shown. The method, boiled down: as §1
In test [3] the target is HSF1 (Homo sapiens, UniProt Q00613 1-529). Conditions: protein: recombinant; tags: N-terminal GST; chain copies: 3; dsDNA, one strand shown. The method, boiled down: as §1
In test [4] the target is T2, SPIC (Homo sapiens, UniProt Q8N5J4 1-248).
T2 sequence: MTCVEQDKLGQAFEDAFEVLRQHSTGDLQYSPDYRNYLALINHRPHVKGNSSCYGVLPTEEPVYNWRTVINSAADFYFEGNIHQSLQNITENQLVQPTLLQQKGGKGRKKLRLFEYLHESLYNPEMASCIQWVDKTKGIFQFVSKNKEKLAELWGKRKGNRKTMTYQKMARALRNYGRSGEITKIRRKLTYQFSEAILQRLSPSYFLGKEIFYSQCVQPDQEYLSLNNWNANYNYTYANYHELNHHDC
Conditions: protein: recombinant; tags: N-terminal GST; dsDNA, one strand shown. The method, boiled down: as §1

The target in test [5] is ELF4 (Homo sapiens, UniProt Q99607 1-663). Conditions: protein: recombinant; tags: N-terminal GST; dsDNA, one strand shown. The method, boiled down: as §1
Test [6] concerns the target T3, ELK4 (Homo sapiens, UniProt P28324-2 1-405).
T3 sequence: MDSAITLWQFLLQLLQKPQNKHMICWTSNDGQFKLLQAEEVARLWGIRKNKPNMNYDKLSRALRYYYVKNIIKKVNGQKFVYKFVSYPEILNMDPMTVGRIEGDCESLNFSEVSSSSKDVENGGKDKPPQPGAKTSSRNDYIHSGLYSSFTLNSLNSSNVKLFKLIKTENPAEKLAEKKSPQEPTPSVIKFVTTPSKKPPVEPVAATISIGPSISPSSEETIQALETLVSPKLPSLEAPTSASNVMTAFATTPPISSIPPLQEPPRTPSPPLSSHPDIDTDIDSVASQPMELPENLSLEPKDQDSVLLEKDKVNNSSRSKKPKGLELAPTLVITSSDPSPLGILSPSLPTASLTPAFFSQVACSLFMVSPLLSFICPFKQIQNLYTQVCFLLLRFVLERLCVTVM
Conditions: protein: recombinant; tags: N-terminal GST; dsDNA, one strand shown. The method, boiled down:
as §1

Test [7] addresses T4, ETV2 (Homo sapiens, UniProt O00321 1-342).
T4 sequence: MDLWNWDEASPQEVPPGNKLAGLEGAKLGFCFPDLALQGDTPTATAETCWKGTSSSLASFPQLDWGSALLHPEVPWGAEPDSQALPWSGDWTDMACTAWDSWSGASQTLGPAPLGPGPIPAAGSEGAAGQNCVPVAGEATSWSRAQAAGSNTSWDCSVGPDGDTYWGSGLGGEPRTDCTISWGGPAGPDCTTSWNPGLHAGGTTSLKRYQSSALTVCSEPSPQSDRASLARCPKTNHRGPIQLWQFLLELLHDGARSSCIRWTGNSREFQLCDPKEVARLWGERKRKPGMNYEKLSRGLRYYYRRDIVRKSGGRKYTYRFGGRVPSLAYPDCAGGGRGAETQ
Conditions: protein: recombinant; tags: N-terminal GST; dsDNA, one strand shown. The method, boiled down: as §1

Test [8] addresses T5, ELF3 (Homo sapiens, UniProt P78545 1-371).
T5 sequence: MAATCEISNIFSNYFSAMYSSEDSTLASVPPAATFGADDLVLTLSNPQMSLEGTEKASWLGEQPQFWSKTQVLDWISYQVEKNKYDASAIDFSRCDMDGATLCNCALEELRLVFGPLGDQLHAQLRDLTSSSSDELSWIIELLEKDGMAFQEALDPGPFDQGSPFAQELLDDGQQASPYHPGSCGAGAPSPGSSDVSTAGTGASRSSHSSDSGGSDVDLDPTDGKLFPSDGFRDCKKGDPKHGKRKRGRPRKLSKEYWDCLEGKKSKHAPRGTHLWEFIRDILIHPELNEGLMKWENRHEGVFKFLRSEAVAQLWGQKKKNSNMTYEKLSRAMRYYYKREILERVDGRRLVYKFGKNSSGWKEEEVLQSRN
The conditions noted are these: protein: recombinant; tags: N-terminal GST; dsDNA, one strand shown. The gist of the method: as §1

Test [9] concerns the target CRX (Homo sapiens, UniProt O43186 1-299). The conditions noted are these: protein: recombinant; tags: N-terminal GST; dsDNA, one strand shown. The gist of the method:
as §1

Test [10] has as its target ETV1 (Homo sapiens, UniProt P50549 1-477). The conditions noted are these: protein: recombinant; tags: N-terminal GST; dsDNA, one strand shown. The gist of the method: as §1
The target of test [11] is T6, ERF (Homo sapiens, UniProt P50548 1-548).
T6 sequence: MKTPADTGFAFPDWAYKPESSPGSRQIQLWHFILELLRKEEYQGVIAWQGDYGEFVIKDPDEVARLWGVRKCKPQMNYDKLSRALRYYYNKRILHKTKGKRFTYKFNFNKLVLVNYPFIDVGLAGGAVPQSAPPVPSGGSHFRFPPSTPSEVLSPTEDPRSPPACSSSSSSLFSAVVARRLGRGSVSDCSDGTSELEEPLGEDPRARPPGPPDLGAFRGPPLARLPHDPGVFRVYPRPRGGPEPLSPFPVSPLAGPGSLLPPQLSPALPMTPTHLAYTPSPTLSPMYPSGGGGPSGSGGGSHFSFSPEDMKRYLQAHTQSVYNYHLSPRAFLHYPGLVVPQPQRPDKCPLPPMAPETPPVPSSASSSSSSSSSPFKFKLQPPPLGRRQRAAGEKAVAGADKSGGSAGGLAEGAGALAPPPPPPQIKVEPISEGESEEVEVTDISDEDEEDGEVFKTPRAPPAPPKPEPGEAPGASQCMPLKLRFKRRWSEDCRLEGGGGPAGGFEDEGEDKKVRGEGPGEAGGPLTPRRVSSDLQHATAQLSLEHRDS
Conditions: protein: recombinant; tags: N-terminal GST; dsDNA, one strand shown. The gist of the method: as §1

For test [12], the target named is T7, ETV3L (Homo sapiens, UniProt Q6ZN32 1-361).
T7 sequence: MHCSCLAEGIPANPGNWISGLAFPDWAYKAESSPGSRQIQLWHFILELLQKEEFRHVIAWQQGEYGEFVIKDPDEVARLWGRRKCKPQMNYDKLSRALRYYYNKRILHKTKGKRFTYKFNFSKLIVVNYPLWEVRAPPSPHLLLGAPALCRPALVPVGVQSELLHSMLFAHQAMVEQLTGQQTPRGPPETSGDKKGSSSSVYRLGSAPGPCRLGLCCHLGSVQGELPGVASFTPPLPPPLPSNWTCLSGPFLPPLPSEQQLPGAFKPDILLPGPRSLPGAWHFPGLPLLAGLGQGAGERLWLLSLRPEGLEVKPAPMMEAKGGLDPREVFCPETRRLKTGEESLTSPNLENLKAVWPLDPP
The conditions noted are these: protein: recombinant; tags: N-terminal GST; dsDNA, one strand shown. The gist of the method:
as §1

For test [13], the target named is T8, ETS2 (Homo sapiens, UniProt P15036 1-469).
T8 sequence: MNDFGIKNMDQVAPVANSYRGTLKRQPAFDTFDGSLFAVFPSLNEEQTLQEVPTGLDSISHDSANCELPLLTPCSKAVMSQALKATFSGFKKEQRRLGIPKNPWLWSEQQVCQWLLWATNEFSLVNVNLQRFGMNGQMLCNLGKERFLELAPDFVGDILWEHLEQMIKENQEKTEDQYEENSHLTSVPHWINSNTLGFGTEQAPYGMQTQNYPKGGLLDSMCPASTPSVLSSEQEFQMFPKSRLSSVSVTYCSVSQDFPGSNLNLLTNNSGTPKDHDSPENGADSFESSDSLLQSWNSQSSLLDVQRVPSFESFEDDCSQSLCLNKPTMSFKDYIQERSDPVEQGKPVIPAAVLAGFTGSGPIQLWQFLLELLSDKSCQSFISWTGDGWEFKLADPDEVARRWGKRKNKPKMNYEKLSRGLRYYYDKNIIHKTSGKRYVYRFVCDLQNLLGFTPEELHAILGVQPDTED
Conditions: protein: recombinant; tags: N-terminal GST; dsDNA, one strand shown. The method, boiled down: as §1

The target of test [14] is T9, SPDEF (Homo sapiens, UniProt O95238 1-335).
T9 sequence: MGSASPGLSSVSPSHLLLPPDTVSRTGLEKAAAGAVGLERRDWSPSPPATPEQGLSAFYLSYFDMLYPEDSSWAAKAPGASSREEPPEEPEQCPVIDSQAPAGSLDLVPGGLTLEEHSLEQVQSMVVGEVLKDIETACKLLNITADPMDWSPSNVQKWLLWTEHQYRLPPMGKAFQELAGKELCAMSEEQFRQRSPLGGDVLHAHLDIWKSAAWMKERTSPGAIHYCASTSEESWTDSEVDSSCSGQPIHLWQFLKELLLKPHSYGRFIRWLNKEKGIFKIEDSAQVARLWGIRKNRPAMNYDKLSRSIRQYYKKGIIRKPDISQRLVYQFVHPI
The conditions noted are these: protein: recombinant; tags: N-terminal GST; dsDNA, one strand shown. The method, boiled down: as §1

In test [15] the target is T10, ETV7 (Homo sapiens, UniProt Q9Y603 1-341).
T10 sequence: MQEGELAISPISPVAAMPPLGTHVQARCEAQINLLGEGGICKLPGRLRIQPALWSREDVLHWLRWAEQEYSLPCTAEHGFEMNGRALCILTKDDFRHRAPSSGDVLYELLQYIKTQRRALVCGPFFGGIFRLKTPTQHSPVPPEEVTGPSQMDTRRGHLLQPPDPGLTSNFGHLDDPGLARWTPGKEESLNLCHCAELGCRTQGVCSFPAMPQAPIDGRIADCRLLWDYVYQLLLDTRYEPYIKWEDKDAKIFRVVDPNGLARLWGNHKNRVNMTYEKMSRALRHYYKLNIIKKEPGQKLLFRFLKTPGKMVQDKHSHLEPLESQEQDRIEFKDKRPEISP
The conditions noted are these: protein: recombinant; tags: N-terminal GST; dsDNA, one strand shown. The method, boiled down:
as §1

Test [16] deals with T11, ELF5 (Homo sapiens, UniProt Q9UKW6-2 1-255).
T11 sequence: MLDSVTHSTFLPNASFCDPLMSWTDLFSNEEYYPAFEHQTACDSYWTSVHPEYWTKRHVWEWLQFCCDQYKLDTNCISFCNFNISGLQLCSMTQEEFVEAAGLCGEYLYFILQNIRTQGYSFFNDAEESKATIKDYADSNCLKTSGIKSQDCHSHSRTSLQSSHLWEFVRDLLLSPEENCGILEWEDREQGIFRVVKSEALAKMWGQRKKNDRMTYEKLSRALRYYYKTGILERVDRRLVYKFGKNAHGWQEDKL
Conditions: protein: recombinant; tags: N-terminal GST; dsDNA, one strand shown. The method, boiled down: as §1

The target in test [17] is T12, ETV3 (Homo sapiens, UniProt P41162-2 1-143).
T12 sequence: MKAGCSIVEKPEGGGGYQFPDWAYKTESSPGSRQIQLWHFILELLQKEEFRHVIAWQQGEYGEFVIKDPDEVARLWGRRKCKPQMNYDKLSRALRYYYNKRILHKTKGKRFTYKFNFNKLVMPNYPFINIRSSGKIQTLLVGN
Conditions: protein: recombinant; tags: N-terminal GST; dsDNA, one strand shown. The method, boiled down: as §1

Test [18] addresses ETV6 (Homo sapiens, UniProt P41212 1-452). The conditions noted are these: protein: recombinant; tags: N-terminal GST; dsDNA, one strand shown. The gist of the method: as §1

Sequence of CRX (O43186 whole entry): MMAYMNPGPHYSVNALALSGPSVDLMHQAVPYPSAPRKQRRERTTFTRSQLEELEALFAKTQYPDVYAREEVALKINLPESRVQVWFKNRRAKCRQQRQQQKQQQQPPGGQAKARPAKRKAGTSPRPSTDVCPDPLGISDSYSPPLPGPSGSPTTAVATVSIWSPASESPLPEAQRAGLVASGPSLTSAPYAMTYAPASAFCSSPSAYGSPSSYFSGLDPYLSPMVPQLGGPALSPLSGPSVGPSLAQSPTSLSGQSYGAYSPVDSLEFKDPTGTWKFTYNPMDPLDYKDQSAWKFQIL
Sequence of ETV6 (P41212 whole entry): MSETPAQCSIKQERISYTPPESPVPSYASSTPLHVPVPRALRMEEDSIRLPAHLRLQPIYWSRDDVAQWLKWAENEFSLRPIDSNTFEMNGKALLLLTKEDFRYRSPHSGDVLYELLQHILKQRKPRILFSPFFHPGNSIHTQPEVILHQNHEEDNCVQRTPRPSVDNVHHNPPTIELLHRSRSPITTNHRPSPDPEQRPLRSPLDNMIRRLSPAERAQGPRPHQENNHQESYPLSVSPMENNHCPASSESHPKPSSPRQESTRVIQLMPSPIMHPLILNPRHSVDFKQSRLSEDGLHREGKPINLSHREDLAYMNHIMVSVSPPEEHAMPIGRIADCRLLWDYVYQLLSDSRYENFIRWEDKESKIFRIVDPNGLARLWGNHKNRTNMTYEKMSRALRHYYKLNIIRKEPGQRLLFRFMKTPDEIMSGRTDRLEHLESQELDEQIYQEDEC
Sequence of ETV5 (P41161 whole entry): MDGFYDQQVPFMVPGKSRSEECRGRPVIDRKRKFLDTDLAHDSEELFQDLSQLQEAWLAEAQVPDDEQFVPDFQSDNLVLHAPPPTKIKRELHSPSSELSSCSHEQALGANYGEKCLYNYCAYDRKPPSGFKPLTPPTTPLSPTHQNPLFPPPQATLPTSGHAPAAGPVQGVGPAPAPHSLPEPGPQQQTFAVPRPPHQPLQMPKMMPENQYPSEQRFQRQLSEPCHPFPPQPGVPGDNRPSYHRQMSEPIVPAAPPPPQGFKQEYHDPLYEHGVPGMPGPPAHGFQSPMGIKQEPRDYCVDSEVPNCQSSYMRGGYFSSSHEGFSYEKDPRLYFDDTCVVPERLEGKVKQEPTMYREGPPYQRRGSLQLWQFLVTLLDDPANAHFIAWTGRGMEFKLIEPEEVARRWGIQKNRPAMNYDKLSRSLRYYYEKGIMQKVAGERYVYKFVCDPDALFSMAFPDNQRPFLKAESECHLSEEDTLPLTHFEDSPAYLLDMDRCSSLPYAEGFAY
Sequence of ELF4 (Q99607 whole entry): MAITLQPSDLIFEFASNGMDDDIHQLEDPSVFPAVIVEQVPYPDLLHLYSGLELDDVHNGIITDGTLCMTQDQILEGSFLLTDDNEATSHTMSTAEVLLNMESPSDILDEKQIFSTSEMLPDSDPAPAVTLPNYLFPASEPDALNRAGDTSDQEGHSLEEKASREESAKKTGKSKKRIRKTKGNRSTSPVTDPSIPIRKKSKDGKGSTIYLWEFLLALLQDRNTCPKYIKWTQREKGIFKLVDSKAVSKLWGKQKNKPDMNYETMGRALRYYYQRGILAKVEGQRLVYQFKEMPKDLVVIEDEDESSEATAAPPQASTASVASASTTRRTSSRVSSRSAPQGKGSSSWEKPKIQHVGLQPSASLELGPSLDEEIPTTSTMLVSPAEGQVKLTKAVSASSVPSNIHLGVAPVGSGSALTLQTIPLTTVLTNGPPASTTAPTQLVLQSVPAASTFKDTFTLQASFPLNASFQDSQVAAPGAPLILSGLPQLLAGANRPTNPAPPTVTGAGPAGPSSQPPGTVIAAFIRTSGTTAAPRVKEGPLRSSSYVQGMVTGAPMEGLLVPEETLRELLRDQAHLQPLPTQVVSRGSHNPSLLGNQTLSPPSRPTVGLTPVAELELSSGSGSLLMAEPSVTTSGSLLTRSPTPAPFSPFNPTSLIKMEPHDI
Sequence of HSF1 (Q00613 whole entry): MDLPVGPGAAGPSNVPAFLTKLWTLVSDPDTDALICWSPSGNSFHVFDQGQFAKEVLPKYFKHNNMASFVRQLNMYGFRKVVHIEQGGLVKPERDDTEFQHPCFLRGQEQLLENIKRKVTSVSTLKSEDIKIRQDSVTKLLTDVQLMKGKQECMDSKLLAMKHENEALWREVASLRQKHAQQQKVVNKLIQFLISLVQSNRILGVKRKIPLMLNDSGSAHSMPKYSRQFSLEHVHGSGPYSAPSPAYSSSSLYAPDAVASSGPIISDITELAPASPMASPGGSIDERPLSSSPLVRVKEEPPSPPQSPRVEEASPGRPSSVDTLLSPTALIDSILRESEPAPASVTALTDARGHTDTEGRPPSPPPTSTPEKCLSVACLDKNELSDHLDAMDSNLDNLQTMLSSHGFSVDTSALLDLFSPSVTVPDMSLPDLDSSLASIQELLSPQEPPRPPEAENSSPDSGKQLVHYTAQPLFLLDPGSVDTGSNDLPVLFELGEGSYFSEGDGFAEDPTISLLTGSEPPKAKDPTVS
Sequence of ETV1 (P50549 whole entry): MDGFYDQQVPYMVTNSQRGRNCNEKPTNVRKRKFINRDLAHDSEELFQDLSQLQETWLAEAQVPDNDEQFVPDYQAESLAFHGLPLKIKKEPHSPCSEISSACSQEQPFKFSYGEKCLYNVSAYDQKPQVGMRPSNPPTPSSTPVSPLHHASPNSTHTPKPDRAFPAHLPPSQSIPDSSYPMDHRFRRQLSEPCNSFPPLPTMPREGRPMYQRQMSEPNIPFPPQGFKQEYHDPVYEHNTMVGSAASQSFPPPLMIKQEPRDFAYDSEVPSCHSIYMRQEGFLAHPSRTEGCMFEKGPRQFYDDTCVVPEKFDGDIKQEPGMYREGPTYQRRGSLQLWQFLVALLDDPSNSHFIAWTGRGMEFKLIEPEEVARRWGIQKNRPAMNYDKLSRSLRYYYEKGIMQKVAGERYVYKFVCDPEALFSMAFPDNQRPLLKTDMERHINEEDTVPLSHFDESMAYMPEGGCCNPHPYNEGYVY

Consider AAAAAT, for which the binding signal in [1] was 1.27 fold enrichment (6-mer frequency, TF over GST control); in test [2], 1.3 fold enrichment (6-mer frequency, TF over GST control); in test [3] it was 1.5 fold enrichment (6-mer frequency, TF over GST control); in [4], 1.25 fold enrichment (6-mer frequency, TF over GST control); in test [5], 1.38 fold enrichment (6-mer frequency, TF over GST control); in test [6], 1.31 fold enrichment (6-mer frequency, TF over GST control). The binding signal in [7] is 1.49 fold enrichment (6-mer frequency, TF over GST control); in [8], 1.25 fold enrichment (6-mer frequency, TF over GST control); in test [9], 1.4 fold enrichment (6-mer frequency, TF over GST control); in test [10], 1.26 fold enrichment (6-mer frequency, TF over GST control); in test [11] it was 1.35 fold enrichment (6-mer frequency, TF over GST control); in test [12] it was 1.34 fold enrichment (6-mer frequency, TF over GST control). Further, the binding signal was 1.3 fold enrichment (6-mer frequency, TF over GST control) in [13]; 1.21 fold enrichment (6-mer frequency, TF over GST control) in test [14]; 1.34 fold enrichment (6-mer frequency, TF over GST control) in test [15]; 1.3 fold enrichment (6-mer frequency, TF over GST control) in test [16]; 1.29 fold enrichment (6-mer frequency, TF over GST control) in [17]; 1.35 fold enrichment (6-mer frequency, TF over GST control) in [18].
